Unmarked numbers belong to inactive results. Inconclusive results are not listed. Entries that show only a call come without a potency. Active and inactive are the calls of the source. Unless noted, calls follow the shape of the full dose curve.
What was measured:
[1] = qHTS assay to identify small molecule agonists of the androgen receptor (AR) signaling pathway in the presence of an antagonist - cell viability counter screen (AID 1259379; active = well fitted curve in the direction sought with a large enough effect in the repeat runs; an effect the other way counts as inactive or inconclusive; also: nearly all actives have a fitted effect of over 25% in size; also: potency is read from the fitted curve at half-maximal effect)
Outline: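 Seed MDA-kb2 at 3,000 cells/well; incubate 5 hr, 37C, 0% CO2. Add nilutamide to 3.0uM final, then pin compounds at 15 concentrations. Incubate 16 hr. Add CellTiter-Fluor at 15 hr, read fluorescence after 1 hr.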

[2] = target: Androgen receptor (Homo sapiens) (UniProt P10275); experiment: qHTS assay to identify small molecule agonists of the androgen receptor (AR) signaling pathway in the presence of an antagonist (AID 1259381); also: nearly all actives have a fitted effect of over 15% in size
Chain of Androgen receptor (Homo sapiens) (P10275 whole entry, looked up): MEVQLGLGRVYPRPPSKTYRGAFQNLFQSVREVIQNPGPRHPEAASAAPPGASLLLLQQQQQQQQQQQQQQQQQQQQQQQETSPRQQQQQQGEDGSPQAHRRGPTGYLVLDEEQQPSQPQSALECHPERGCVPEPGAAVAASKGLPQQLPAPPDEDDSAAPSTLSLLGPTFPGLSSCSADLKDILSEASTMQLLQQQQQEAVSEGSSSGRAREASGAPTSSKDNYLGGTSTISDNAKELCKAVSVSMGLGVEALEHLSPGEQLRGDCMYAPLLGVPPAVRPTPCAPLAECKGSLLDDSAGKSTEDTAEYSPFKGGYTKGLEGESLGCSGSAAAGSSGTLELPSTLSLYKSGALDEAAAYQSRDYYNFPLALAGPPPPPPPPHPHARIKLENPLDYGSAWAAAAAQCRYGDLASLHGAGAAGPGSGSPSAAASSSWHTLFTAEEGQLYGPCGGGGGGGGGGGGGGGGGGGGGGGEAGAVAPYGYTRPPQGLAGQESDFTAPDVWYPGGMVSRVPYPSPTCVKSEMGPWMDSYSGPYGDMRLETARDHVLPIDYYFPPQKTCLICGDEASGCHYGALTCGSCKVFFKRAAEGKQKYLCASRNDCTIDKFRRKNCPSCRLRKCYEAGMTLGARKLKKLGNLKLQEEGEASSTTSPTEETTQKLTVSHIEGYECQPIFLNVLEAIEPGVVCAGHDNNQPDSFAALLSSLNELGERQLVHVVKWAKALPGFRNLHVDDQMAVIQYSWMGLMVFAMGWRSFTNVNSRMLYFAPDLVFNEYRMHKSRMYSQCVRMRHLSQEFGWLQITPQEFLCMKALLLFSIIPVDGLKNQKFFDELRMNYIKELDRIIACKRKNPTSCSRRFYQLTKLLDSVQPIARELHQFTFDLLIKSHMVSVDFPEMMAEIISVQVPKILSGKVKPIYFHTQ
Outline: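 Test compounds at 15 concentrations were incubated for 16hr with MDA-kb2 reporter cells in presence of 3.0uM nilutamide (final). Signal: ONE-Glo luciferase luminescence.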

[3] = qHTS assay to identify small molecule antagonists of the estrogen receptor beta (ER-beta) signaling pathway - cell viability counter screen (AID 1259382; active = well fitted curve in the direction sought with a large enough effect in the repeat runs; an effect the other way counts as inactive or inconclusive; also: nearly all actives have a fitted effect of over 55% in size; also: potency is read from the fitted curve at half-maximal effect)
Outline: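 In this multiplexed counter screen, cells were seeded at 2,000 per well in medium with 2% charcoal-stripped FBS and incubated 6 hr before compound and 1nM final E2 were added. Sixteen hours later, ATP-based luminescence reported viability.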

[4] = target: Estrogen receptor (Homo sapiens) (UniProt P03372); experiment: qHTS assay to identify small molecule agonists of the estrogen receptor alpha (ER-alpha) signaling pathway in the presence of an antagonist (AID 1259383); also: nearly all actives have a fitted effect of over 15% in size; also: potency is read from the fitted curve at half-maximal effect
Chain of Estrogen receptor (Homo sapiens) (P03372 whole entry, looked up): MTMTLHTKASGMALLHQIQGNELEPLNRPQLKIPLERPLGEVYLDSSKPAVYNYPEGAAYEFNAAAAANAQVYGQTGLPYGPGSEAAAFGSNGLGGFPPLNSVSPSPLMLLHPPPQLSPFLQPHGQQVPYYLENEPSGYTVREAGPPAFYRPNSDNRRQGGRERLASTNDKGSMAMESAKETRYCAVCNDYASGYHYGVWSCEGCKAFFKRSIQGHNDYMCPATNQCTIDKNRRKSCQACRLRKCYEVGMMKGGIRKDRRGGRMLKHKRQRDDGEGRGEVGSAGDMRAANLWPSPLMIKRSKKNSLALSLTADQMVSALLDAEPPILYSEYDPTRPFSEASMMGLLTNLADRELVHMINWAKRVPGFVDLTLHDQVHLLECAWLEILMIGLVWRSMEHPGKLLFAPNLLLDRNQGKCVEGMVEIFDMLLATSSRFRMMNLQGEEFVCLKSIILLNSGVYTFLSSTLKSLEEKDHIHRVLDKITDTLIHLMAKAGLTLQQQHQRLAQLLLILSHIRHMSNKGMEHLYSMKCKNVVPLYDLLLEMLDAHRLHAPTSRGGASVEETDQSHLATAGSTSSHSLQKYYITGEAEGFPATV
Outline: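 Stably transfected VM7Luc4E2 reporter cells, kept 5 days in charcoal-stripped serum, received ICI-182,780 at 10.0nM final before compound addition. Following 22hr incubation at 37C and 5% CO2, luciferase signal was read by luminescence.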

[5] = qHTS assay to identify small molecule agonists of the estrogen receptor alpha (ER-alpha) signaling pathway in the presence of an antagonist - cell viability counter screen (AID 1259386; active = well fitted curve in the direction sought with a large enough effect in the repeat runs; an effect the other way counts as inactive or inconclusive;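 also: cells exposed to compounds for 22 h at 37 °C before the viability read; nearly all actives have a fitted effect of over 30% in size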; also: potency is read from the fitted curve at half-maximal effect)
Outline: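 Viability counter screen using VM7Luc4E2 (full-length ER-alpha, four ERE-luciferase). The cells were treated with compounds alongside ICI-182,780 10.0nM for 22hr, and live-cell protease fluorescence was quantified with CellTiter-Fluor.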

[6] = target: Progesterone receptor (Homo sapiens) (UniProt P06401); experiment: qHTS assay to identify small molecule agonists of the progesterone receptor (PR) signaling pathway (AID 1346784); also: nearly all actives have a fitted effect of over 30% in size
Chain of Progesterone receptor (Homo sapiens) (P06401 whole entry, looked up): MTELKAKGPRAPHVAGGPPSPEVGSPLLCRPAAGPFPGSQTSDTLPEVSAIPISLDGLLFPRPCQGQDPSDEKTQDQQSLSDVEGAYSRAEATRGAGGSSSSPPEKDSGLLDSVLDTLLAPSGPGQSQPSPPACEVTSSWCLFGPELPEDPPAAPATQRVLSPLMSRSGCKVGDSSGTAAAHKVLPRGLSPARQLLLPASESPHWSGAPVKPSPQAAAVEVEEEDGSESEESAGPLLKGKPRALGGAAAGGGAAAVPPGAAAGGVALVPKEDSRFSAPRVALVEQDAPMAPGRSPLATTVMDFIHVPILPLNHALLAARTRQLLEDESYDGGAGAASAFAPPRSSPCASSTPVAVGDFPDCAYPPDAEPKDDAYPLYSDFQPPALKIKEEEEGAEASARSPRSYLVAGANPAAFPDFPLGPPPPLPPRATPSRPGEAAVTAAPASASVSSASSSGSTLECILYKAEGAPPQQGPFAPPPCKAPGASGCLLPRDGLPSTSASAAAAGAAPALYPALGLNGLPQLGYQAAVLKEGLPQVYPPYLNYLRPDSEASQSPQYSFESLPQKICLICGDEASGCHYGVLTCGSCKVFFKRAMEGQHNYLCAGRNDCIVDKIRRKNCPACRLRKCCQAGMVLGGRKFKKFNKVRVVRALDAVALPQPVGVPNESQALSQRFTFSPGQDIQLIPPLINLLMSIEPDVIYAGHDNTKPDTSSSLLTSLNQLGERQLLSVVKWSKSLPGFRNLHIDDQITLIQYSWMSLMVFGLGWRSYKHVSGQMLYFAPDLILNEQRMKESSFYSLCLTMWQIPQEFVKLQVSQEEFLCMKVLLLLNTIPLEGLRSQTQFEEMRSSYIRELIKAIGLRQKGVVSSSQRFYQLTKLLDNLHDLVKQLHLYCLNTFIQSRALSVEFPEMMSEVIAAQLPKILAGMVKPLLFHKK
Outline: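 Agonist qHTS: compounds pinned onto 3,000 PR-UAS-bla HEK 293T cells per well in charcoal-stripped serum medium, 16hr at 37C, then beta-lactamase activity measured by LiveBLAzer FRET fluorescence after 2 hours at room temperature.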

[7] = target: Progesterone receptor (Homo sapiens) (UniProt P06401); experiment: qHTS assay to identify small molecule antagonists of the progesterone receptor (PR) signaling pathway (AID 1346795; active = well fitted inhibition curve with a large enough effect in the signal ratio in the repeat runs, not every such curve was filed as active; the % refers to the signal ratio; also: potency is read from the fitted curve at half-maximal effect)
Outline: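 Antagonist mode with agonist R5020 at 1 nM final and 16 hr incubation at 37C. Reporter was beta-lactamase driven by UAS in HEK293T (PR-UAS-bla), 2% charcoal-stripped serum; signal from LiveBLAzer FRET substrate, 2 hr at room temperature.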

[8] = qHTS assay to identify small molecule agonists or antagonists of the thyroid stimulating hormone receptor (TSHR) signaling pathway - wild type cell line counter screen (AID 1259384)
Outline: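 Wild-type HEK293 cells were plated 18 h at 37 C/5% CO2, pin-dosed with compound plus Ro20-1724 medium, held 30 min at room temperature, then given cAMP-d2 and anti-cAMP-cryptate; fluorescence was read after 1 h. Fifteen concentrations, triplicate.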

[9] = target: Thyrotropin receptor (Homo sapiens) (UniProt P16473); experiment: qHTS assay to identify small molecule antagonists of the thyroid stimulating hormone receptor (TSHR) signaling pathway (AID 1259385); also: nearly all actives have a fitted effect of over 20% in size; also: potency is read from the fitted curve at half-maximal effect
Chain of Thyrotropin receptor (Homo sapiens) (P16473 whole entry, looked up): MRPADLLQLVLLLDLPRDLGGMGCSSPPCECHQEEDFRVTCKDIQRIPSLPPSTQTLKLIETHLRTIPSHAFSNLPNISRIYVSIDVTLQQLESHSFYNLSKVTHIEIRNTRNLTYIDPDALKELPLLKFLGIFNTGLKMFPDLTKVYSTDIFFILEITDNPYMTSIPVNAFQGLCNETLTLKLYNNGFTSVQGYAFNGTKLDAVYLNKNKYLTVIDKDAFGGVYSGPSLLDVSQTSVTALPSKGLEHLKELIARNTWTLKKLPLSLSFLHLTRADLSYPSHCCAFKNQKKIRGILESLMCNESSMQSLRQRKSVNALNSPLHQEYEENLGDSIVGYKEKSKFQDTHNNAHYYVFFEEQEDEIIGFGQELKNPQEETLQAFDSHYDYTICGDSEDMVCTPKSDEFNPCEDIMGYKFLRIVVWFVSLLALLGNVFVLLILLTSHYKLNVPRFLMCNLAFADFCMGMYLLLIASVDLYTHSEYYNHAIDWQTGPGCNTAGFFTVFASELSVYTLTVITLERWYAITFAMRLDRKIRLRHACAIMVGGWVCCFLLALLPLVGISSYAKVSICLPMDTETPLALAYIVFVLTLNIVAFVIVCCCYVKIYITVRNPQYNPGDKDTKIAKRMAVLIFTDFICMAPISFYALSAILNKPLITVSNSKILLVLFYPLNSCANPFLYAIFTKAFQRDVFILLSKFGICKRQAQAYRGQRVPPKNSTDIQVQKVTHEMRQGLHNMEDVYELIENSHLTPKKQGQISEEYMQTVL
Outline: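 TSHR-HEK293 cells were plated and held 18 h at 37C/5% CO2, then given compound plus Ro20-1724 and stimulated with TSH at 1.5 ng/mL final. After 30 min at room temperature, cAMP was detected with cAMP-d2/anti-cAMP-cryptate (1 h) by fluorescence.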

[10] = qHTS assay to identify small molecule agonists of the estrogen receptor beta (ER-beta) signaling pathway - cell viability counter screen (AID 1259380; active = well fitted curve in the direction sought with a large enough effect in the repeat runs; an effect the other way counts as inactive or inconclusive; also: nearly all actives have a fitted effect of over 30% in size)
Outline: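 CellTiter-Glo read, 30 min RT, same wells as bla assay; cells ER-beta-UAS-bla HEK293T; 16 hr compound, 37C; medium 2% charcoal-stripped FBS.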

Compound | Potency [1] | Potency [2] | Potency [3] | Potency [4] | Potency [5] | outcome [6] | Potency [7] | Potency [8] | Potency [9] | Potency [10]
Clc1cccc(Cl)n1 | inactive | inactive | inactive | inactive | inactive | inactive | – | – | – | –
Nc1ccc(Cl)c([N+](=O)[O-])c1 | inactive | inactive | – | – | – | inactive | 54.5 µM (active) | – | – | –
CC(O)(c1ccc(Cl)cc1)c1ccc(Cl)cc1 | inactive | – | inactive | inactive | inactive | inactive | – | inactive | inactive | –
O=C1CCCCCCCCCCCCCC1 | inactive | – | inactive | inactive | inactive | inactive | inactive | – | – | –
CC(C)(C)C1=CC(=O)C(C(C)(C)C)=CC1=O | inactive | inactive | inactive | – | – | inactive | inactive | inactive | inactive | –
CC(C)=NNC(N)=S | inactive | – | – | inactive | – | – | – | – | – | –
CCCCCCCCCCCCCCCCC(C(=O)O)C(O)(CC(=O)O)C(=O)O (stereo not drawn) | inactive | inactive | inactive | inactive | – | inactive | inactive | inactive | inactive | –
Cc1ccc2sc3cccc(C)c3c2c1 | inactive | inactive | inactive | inactive | – | inactive | – | inactive | inactive | –
Nc1ccc(Oc2cccc(Oc3ccc(N)cc3)c2)cc1 | inactive | – | inactive | inactive | inactive | inactive | 30.6 µM (active) | – | – | –
COc1c(Br)cc(Br)c(C)c1Br | inactive | – | inactive | – | inactive | inactive | inactive | inactive | – | –
C1=CCCC1 | inactive | inactive | inactive | inactive | inactive | – | – | inactive | – | –
Oc1ccc(C2(c3ccc(O)c(C4CCCCC4)c3)CCCCC2)cc1C1CCCCC1 | 43.3 µM (active) | – | 27.3 µM (active) | inactive | – | – | – | inactive | – | –
Cc1cc(Br)ccc1NC(=O)CCl | 54.5 µM (active) | – | 30.6 µM (active) | inactive | – | inactive | – | inactive | – | –
CC(C)(C)c1ccc(OC2CCCCC2O)cc1 (stereo not drawn) | inactive | inactive | – | inactive | – | inactive | – | inactive | inactive | –
CCC(=O)OC/C=C(\C)CCC=C(C)C | inactive | inactive | inactive | inactive | – | inactive | inactive | – | inactive | –
O=C(CCCCCCCCc1cccnc1)N1CCC(C=C(c2ccccc2)c2ccccc2)CC1 | 61.1 µM (active) | inactive | 24.3 µM (active) | – | – | – | 21.7 µM (active) | inactive | inactive | –
CC(C)c1ccc2sc3ccccc3c(=O)c2c1 | inactive | – | inactive | 1.37 µM (active) | – | inactive | – | inactive | 54.5 µM (active) | –

Compound | Potency [1] | Potency [2] | Potency [3] | Potency [4] | Potency [5] | outcome [6] | Potency [7] | Potency [8] | Potency [9] | Potency [10]
CCCCCN=C(N)N/N=C/c1c[nH]c2ccc(OC)cc12 | 13.3 µM (active) | – | 16.8 µM (active) | – | 33.5 µM (active) | – | – | inactive | – | –
C=CC(=O)O[C@H]1C[C@@H]2CC[C@@]1(C)C2(C)C | inactive | – | inactive | inactive | inactive | inactive | inactive | – | – | –
c1ccc(-c2nc3ccccc3[nH]2)cc1 | inactive | – | – | inactive | inactive | inactive | – | inactive | inactive | –
CC/C(=C(/c1ccc(O)cc1)c1ccc(OCCN(C)C)cc1)c1ccccc1 | 40.3 µM (active) | inactive | 28.5 µM (active) | – | – | – | – | – | inactive | –
CC(C=O)c1ccccc1 (stereo not drawn) | inactive | inactive | inactive | inactive | inactive | inactive | inactive | inactive | inactive | –
CC(CC(C)(C)C)CC(C)(C)CC(C)(C)C (stereo not drawn) | inactive | inactive | inactive | – | inactive | – | – | inactive | inactive | –
O=C(Nc1ccccc1)c1cc(Cl)ccc1O | 13.7 µM (active) | – | inactive | inactive | – | – | 24.3 µM (active) | – | inactive | –
CC1(C)[C@H]2CC[C@]1(C)C(=O)C2 | inactive | – | inactive | inactive | inactive | inactive | – | inactive | inactive | –
CCc1cccc(CC)c1 | inactive | inactive | inactive | inactive | inactive | inactive | inactive | – | – | –
CO[Si](OC)(c1ccccc1)c1ccccc1 | inactive | – | inactive | inactive | inactive | inactive | – | – | inactive | –
CCOC=C(C(=O)OCC)C(=O)OCC | inactive | inactive | inactive | inactive | inactive | inactive | inactive | inactive | inactive | –
c1ccc2cc3c4ccccc4c4ccccc4c3cc2c1 | inactive | – | inactive | – | inactive | inactive | inactive | inactive | inactive | –
CCCCCCCCOC(=O)c1cc(O)c(O)c(O)c1 | 17.2 µM (active) | – | – | inactive | 54.5 µM (active) | – | 30.6 µM (active) | inactive | inactive | –
CCCC(=O)c1cc(O)c(O)cc1O | 54.5 µM (active) | inactive | inactive | inactive | 30.6 µM (active) | – | – | – | – | –
Oc1ccc(Cl)cc1C1CCCC1 | inactive | – | inactive | inactive | inactive | inactive | – | inactive | inactive | –
CC(=O)Nc1ccc(N=Nc2cc(C)ccc2O)cc1 | – | – | inactive | inactive | – | inactive | 48.6 µM (active) | – | – | inactive
